Experimental data: PubChem BioAssay (EPA / NIEHS)
Results filed as inconclusive are left out. Active and inactive are the calls of the source. Rule for the calls, unless noted: active = hit-call score of the fitted dose curve at least 0.9, where 1 is the maximum; inconclusive = response in the unintended direction; inactive = score below 0.9.

Columns and labels:
[1] = target: Cellular tumor antigen p53 (Homo sapiens) (UniProt P04637); assay: TOX21_p53_BLA_p2_ratio: Tox21 HCT-116 p53 Agonism Beta-lactamase Assay, Ratio, Phase 2 (AID 2283592)
In short: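 HCT116 cells carrying a p53-responsive beta-lactamase reporter were plated, incubated 5 h at 37C, then dosed with compounds in DMSO (217-fold dilution) for 16 h. CCF4-AM substrate was added for 2 h at room temperature; the 460/530 nm emission ratio gave gain-of-signal activity relative to DMSO.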

[2] = target: Cellular tumor antigen p53 (Homo sapiens) (UniProt P04637); assay: TOX21_p53_BLA_p3_ratio: Tox21 HCT-116 p53 Agonism Beta-lactamase Assay, Ratio, Phase 3 (AID 2283596)
In short: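 HCT116 p53-bla cells (4000/well) given compound in DMSO (217-fold dilution) after 5 h, incubated 16 h at 37C. CCF4-AM substrate 2 h at room temperature; 460/530 nm emission ratio, gain fitted against DMSO.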

[3] = TOX21_p53_BLA_p4_viability: Viability Assessment in the Tox21 HCT-116 p53 Agonism Beta-lactamase Assay, Phase 4 (AID 2283597);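 note: hits lower the luminescence signal meaning cytotoxicity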
In short: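 HCT116 p53-bla cells (4000/well) rested 5 h at 37C, then received compounds in DMSO (217-fold dilution) for 16 h at 37C, 5% CO2. CellTiter-Glo was added after the CCF4-AM read, and luminescence was read after 30 min at room temperature.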

[4] = target: Cellular tumor antigen p53 (Homo sapiens) (UniProt P04637); assay: TOX21_p53_BLA_p5_ratio: Tox21 HCT-116 p53 Agonism Beta-lactamase Assay, Ratio, Phase 5 (AID 2283599)
In short: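 HCT-116 p53-bla cells (4000/well) plated 5 h, dosed with compound (217-fold DMSO dilution) for 16 h at 37 C; CCF4-AM substrate 2 h at room temperature. Activity is the 460/530 nm emission ratio (405 nm excitation), fitted in gain-of-signal direction versus DMSO.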

[5] = target: Cellular tumor antigen p53 (Homo sapiens) (UniProt P04637); assay: TOX21_p53_BLA_p4_ratio: Tox21 HCT-116 p53 Agonism Beta-lactamase Assay, Ratio, Phase 4 (AID 2283601)
In short: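 HCT-116 p53 beta-lactamase reporter cells (4000/well) preincubated 5 h, then compound (217-fold dilution of DMSO stock) for 16 h at 37C. CCF4-AM substrate added 2 h at room temperature; 460/530 nm emission ratio fitted upward versus DMSO.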

[6] = CCTE_Harrill_HTTr_Viability_MCF7: CCTE's 6-hour Cell Viability Assessment for the High-Throughput Transcriptomics (HTTr) Platform, in MCF-7 cells cultured in DMEM + 10% fetal bovine serum, Harrill Lab (AID 2284010; active = hit-call score of the fitted dose curve at least 0.9, where 1 is the maximum; inactive = score below 0.9)
In short: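 Viability measured through PI dye exclusion by high-content imaging at 6 h post-dosing.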

[7] = CCTE_Harrill_HTTr_Apoptosis_MCF7: CCTE's 6-hour Apoptosis Assessment for the High-Throughput Transcriptomics (HTTr) Platform, in MCF-7 cells cultured in DMEM + 10% fetal bovine serum, Harrill Lab (AID 2284011; active = hit-call score of the fitted dose curve at least 0.9, where 1 is the maximum; inactive = score below 0.9)
In short: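 MCF-7 cells in DMEM + 10% fetal bovine serum were exposed to chemicals for 6 hours over an eight-point dilution series. Caspase-3/7 activation was imaged by high content imaging with CellEvent Caspase 3/7 Green; bidirectional fitting used DMSO as baseline.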

[8] = TOX21_p53_BLA_p5_viability: Viability Assessment in the Tox21 HCT-116 p53 Agonism Beta-lactamase Assay, Phase 5 (AID 2283600)
In short: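 Cells were plated at 4000/well, rested 5 h at 37C, then given compounds in DMSO (217-fold dilution) for 16 h at 37C, 5% CO2. Following the CCF4-AM beta-lactamase read, CellTiter-Glo was added and luminescence was read after 30 min at room temperature.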

Measured: outcome

Cellular tumor antigen p53 (Homo sapiens), sequence (P04637 whole entry, looked up): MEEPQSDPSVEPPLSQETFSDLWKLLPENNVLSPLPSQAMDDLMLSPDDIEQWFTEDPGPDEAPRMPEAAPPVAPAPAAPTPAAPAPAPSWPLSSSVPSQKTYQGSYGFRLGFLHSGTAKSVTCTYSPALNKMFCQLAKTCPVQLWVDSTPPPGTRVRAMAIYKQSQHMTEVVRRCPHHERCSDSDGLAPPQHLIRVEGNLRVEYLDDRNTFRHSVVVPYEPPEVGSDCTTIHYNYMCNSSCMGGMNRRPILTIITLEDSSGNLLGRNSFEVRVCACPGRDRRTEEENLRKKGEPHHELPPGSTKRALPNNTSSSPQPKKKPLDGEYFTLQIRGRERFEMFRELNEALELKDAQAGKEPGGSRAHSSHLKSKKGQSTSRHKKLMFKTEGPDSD

BrC(Br)Br
not listed: [8]
inactive: all other assays above

CC(Cc1ccccc1)NC=O (configuration not stated)
not listed: [6] | [7]
inactive: all other assays above

CCOP(=S)(OCC)SCCl
inactive: [1] | [2] | [3] | [8] | [5]

CCOC(=O)c1ncn2c1CN(C)C(=O)c1c(I)cccc1-2
inactive: [1] | [2] | [3] | [4] | [5]

[O-][Br+2]([O-])O
inactive: [1] | [2] | [3] | [5]
